Experimental findings from PubChem BioAssay AID1852 (Sanford-Burnham Center for Chemical Genomics, 2009) are described below.

As a reminder, the inhibition is the change of the read-out against control, counted positive when it falls.

SMILES strings stand for the structures. Hit rate of the full screen: of about 2,500 compounds, about 1,100 (44%) were called active. The set was probably picked from earlier hits. This is one part of the list. A number with no mark means an inactive call.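 How the source made its calls: active means inhibition above 50% at 4 µM in the single-point screen; inactive means inhibition of 50% or less.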

The assay is described as follows: TNF-a-driven NF-kB reporter inhibitors, primary screen, selectivity assay for NOD1/NOD2 signaling inhibitor project, cell-based, HEK293T NF-kB-Luc, luminescence (AID 1852). The following applies: TNF-a induced, 14 h, at 4 µM, active compounds read high.
On to `COc1ccc(N(Cc2cc(=O)[nH]c3ccccc23)C(=O)CCl)cc1`, for which the inhibition was 21.4%.

`COc1cc(/C=C2\COC/C(=C\c3cc(OC)c(OC)c(OC)c3)C2=O)cc(OC)c1OC`: the inhibition was 106% (active). For `COC(=O)C1CCCCN1C(=O)c1cc(COc2cccc3cnccc23)on1` (configuration not stated) the value was 53.1% (active); for `O=C(OCC(=O)N1CCOCC1)c1ccccc1Br`, 0.9%; for `CC(C)(C)c1ccc(/C=N/Nc2ccc(C(=O)O)cc2)cc1`, -61%.

On to `Cc1oc2c(C)c3oc(=O)c(CCC(=O)O)c(C)c3cc2c1-c1ccccc1`, for which the inhibition was 47%. As to `COc1ccc(Cn2c(O)c(C=Nc3ccccc3C(=O)O)c3ccccc3c2=O)cc1`, the inhibition is 69.6% (active). With `Cc1ccc(O)c(C(=O)c2cnc3c(c2)COc2ccc(C)cc2-3)c1`, the inhibition was 22%.

`O=C(NCCc1ccccc1)C(c1cccs1)N(C(=O)CCl)c1ccc(Cl)cc1` (configuration not stated): the inhibition is 24.6%.

Take `CCCCN(c1ccccc1)c1ncnc(N)c1[N+](=O)[O-]`: the inhibition is 83.7% (active). For `N#Cc1c2ccc(O)cc2n2ccccc12`, the inhibition is 70% (active). With `COc1ccc(-c2cc(=O)oc3c(C)c(OC(=O)c4cccs4)ccc23)cc1`, the inhibition was 63.9% (active). As for `O=[N+]([O-])c1ccc(O)c(Nc2ncnc3ccccc23)c1`, the inhibition is 4.9%. Consider `COc1ccc(-c2n[nH]c(C)c2-c2ccc(OC)c(OC)c2)c(O)c1`, for which the inhibition was 28.7%. For `Cc1ccccc1NC(=O)/C=C/c1ccc([N+](=O)[O-])s1` the value was 104% (active).

For the compound `O=C(Cc1cc(C(=O)O)c2ccccc2n1)Nc1ccccc1`, the inhibition is -8.7%. As for `CCN1/C(=C/c2cccc[n+]2C)Sc2ccc(OC)cc21`, the inhibition is 50.4% (active). The value for `Cc1cccc(N2CCN(C(=O)CCCCCn3c(=S)[nH]c4ccc(N5CCOCC5)cc4c3=O)CC2)c1C` was -10.2%. `CCn1c(=O)c([N+](=O)[O-])c(N2CCN(Cc3ccc4c(c3)OCO4)CC2)c2ccccc21`: the inhibition is 38.9%. The value for `CCc1ccc(CN(C)C(=O)c2cc(COc3cccc4cnccc34)on2)cc1` was 80% (active); that for `Cc1cc(C)cc(OCC(=O)OC/C(O)=C(\C#N)c2nc3ccccc3[nH]2)c1` was 103% (active); that for `COC(=O)c1ccc(CSc2nc3ccccc3c(=O)n2Cc2ccco2)o1` was 6.3%.

`O=C(O)c1cccc(S(=O)(=O)Nc2ccccc2Cc2ccccc2)c1`: the inhibition was 14.3%. The value for `O=C(CCl)Nc1cc(-c2ccccc2)nn1-c1ccccc1` was -25.8%. With `C[C@@H]1C[C@@H]2O[C@H]2/C=C\C=C\C(=O)Cc2c(Cl)c(O)cc(O)c2C(=O)O1`, the inhibition is 96.5% (active). Regarding `COc1ccc(N2CCN(c3cc(=O)n(Cc4ccc(F)cc4)c(=O)[nH]3)CC2)cc1`, the inhibition was 6.1%. In the case of `NC(=O)c1cc2ccncc2c2ccccc12`, the inhibition is 90.8% (active). Turning to `COc1ccc(C)cc1NC(=O)CSc1ccc(-c2ccco2)nn1`, the inhibition is -4.4%. For `Cc1csc(NC(=O)C2CC(=O)N(c3ccc(C)c(C)c3)C2)n1` (configuration not stated), the inhibition was -11.9%.

As for `COC(CN(C(=O)CCl)C(C(=O)NC1CCCCC1)c1ccccc1C)OC` (configuration not stated), the inhibition is 63.2% (active). For `O=C(Nc1nnc(-c2cccs2)o1)c1cccc(Oc2ccccc2)c1`, the inhibition was 103% (active). For the compound `Cc1nn(Cc2ccccc2)c(Cl)c1C(=O)OC(C)C#N` (configuration not stated), the inhibition is 40.7%. As to `CCc1oc2ccccc2c1C(=O)c1cc(Br)c(O)c(Br)c1`, the inhibition was 71.9% (active). As to `O=C(Nc1nnc(-c2ccccc2Cl)o1)c1ccc(S(=O)(=O)N2CCCCCC2)cc1`, the inhibition was 93.9% (active). For `Cc1cccc(-n2c(SC(C)C(=O)O)nc3sc4c(c3c2=O)CCCC4)c1` (configuration not stated) the value was 45.4%. On to `COc1cc(/C=N\NC(=O)c2ccc(-c3ccccc3)cc2)cc(Br)c1O`, for which the inhibition is 43%. As for `CCOC(=O)c1c(C)[nH]c(C(=O)OCC(=O)N2CCN(S(=O)(=O)c3ccccc3)CC2)c1C`, the inhibition was 0%. As to `O=C(OCn1ncc(Cl)c(Cl)c1=O)c1ccc(F)cc1`, the inhibition is 83.1% (active). For `Cc1cc2c(NCc3ccccc3)ncnc2s1` the value was 42.6%; for `Cn1nccc1C(=O)NC1CCCc2c1cnn2-c1ccc(C(C)(C)C)cc1` (configuration not stated), 72.8% (active).

Turning to `Cc1ccc(C)c(SCC(=O)OC/C(O)=C(\C#N)c2nc3ccccc3[nH]2)c1`, the inhibition is 52.5% (active). The value for `O=C(Nc1sc2c(c1C(=O)O)CCCC2)c1ccccc1Cl` was 25%; that for `O=C(Nc1nc(-c2cccs2)cs1)c1ccc(S(=O)(=O)N2CCCC2)cc1` was 83.9% (active); that for `COc1cccc(N2CCN(c3ncnc4c3[nH]c3ccc(F)cc34)CC2C)c1` (configuration not stated) was 110% (active). For the compound `CC1CCc2nc(NC(=O)CSc3nc4ccccc4o3)sc2C1` (configuration not stated), the inhibition is 12%.

Regarding `Nc1ncc([N+](=O)[O-])c(N2CCCCCC2)n1`, the inhibition was 86.3% (active). For `C=CCn1c(O)c(N=NC(=S)Nc2ccc(OC)cc2)c2ccccc21` the value was 96.3% (active); for `O=C(Nc1ccc(S(=O)(=O)N2CCCCC2)cc1)c1ccc(CN2CCc3ccccc3C2)cc1`, 59% (active); for `Cc1cc(S(=O)(=O)NCc2ccncc2)c(C)cc1Br`, 22.7%. For `O=C(c1cc(COc2cccc3cnccc23)on1)N1CCCC(CCCO)C1` (configuration not stated) the value was 61.6% (active).

In the case of `O=[N+]([O-])c1ccc(NC(=S)NCCc2ccc(F)cc2)cc1`, the inhibition was 18.3%.

Consider `CCCCN(CC)S(=O)(=O)c1ccc(C(=O)Nc2nnc(-c3cccs3)o2)cc1`, for which the inhibition was 59.1% (active). For `CCCCOC(=O)c1[nH]c2c(c1C)C(=O)CC(c1cc(OC)c(OC)c(OC)c1)C2` (configuration not stated), the inhibition was 47.1%. In the case of `Cn1ncc([N+](=O)[O-])c1C(=O)Nc1cccc(Cl)c1`, the inhibition was 92.6% (active).

On to `Oc1cccc(/C=N/Nc2ccc(Cl)nn2)c1O`, for which the inhibition was -18%. Turning to `CCn1ccnc1CN1CCCC(C(=O)c2ccc3cc(OC)ccc3c2)C1` (configuration not stated), the inhibition is 39.3%. Take `COC(=O)N1C(=O)[C@@](Cc2ccccc2)(c2ccccc2)N1C(=O)OC`: the inhibition is 59.8% (active). The value for `COc1ccc(Cc2[nH]n3c(=O)c(Cl)c(C)nc3c2-c2ccccc2)cc1` was 106% (active). As to `O=C(COc1ccc(Br)cc1Cl)NC(=S)N1CCc2ccccc21`, the inhibition was 104% (active). In the case of `COc1ccc(C(C(=O)NC2CCCCC2)N(C(=O)CCl)c2ccc(C)cc2)cc1` (configuration not stated), the inhibition was 37%. Turning to `COc1cc(NC(=O)c2ccccc2NS(=O)(=O)c2ccc(Cl)s2)cc(OC)c1`, the inhibition is 84.9% (active). With `COc1ccc(CNc2ncnc3sccc23)cc1OC`, the inhibition is 50.2% (active).
